Each structure is given as a SMILES string. Results filed as inconclusive are left out. Active and inactive are the calls of the source. The calls were made as follows: active = hit-call score of the fitted dose curve at least 0.9, where 1 is the maximum; inconclusive = response in the unintended direction; inactive = score below 0.9.

This test is described as follows: ACEA_ER_AUC_viability: ACEA Biosciences xCELLigence Real-Time Cell Analysis on Estrogen Receptor Agonism for Viability (AID 2283782).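 Also: continuous compound exposure with impedance area under curve over 80 h; hit means loss of impedance signal meaning reduced cell growth or viability.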 Summed up:
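T47D cells preconditioned in phenol red-free RPMI with charcoal-stripped FBS, then dosed with 8-point 1:4 series from 100 uM (up to 0.5% DMSO). Impedance monitored up to ~80 h; area-under-curve loss versus DMSO taken as viability.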
As to `CC1=CC(=O)CCC1`, the call was inactive. In the case of `C1CCC2(CCCCO2)OC1`, the result was inactive. As for `O=C(O)c1c(Cl)ccc(Cl)c1Cl`, the compound was called inactive.
